From PubChem BioAssay

molecular target: Torsin-1A-interacting protein 1 (Homo sapiens) (UniProt Q5JTV8); assay: LAP1 binders from COS7 cell lysate, primary screen, small-molecule microarray, 635/667 nm fluorescence (AID 1116); details: COS7-hLAP1 lysate binding, 635 nm fluorescence, higher = more signal
Sequence (Q5JTV8 whole entry, looked up): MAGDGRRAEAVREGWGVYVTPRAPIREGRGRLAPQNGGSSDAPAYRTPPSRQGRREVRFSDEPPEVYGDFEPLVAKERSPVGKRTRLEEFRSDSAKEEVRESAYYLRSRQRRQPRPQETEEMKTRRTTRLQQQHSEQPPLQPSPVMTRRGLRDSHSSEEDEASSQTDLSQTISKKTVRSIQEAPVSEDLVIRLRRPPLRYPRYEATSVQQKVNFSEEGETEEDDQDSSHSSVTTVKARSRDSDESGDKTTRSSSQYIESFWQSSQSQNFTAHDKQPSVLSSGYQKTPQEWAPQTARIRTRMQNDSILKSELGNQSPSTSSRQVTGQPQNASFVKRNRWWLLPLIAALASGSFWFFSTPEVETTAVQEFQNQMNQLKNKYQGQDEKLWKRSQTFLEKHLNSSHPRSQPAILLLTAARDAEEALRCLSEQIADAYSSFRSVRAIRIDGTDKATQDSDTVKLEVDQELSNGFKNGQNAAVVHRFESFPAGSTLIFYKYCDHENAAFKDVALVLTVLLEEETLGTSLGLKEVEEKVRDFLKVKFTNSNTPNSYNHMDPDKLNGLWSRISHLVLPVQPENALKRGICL

Compound | composite z-score
COc1ccc(O[C@H]2C=C[C@@H](c3ccccc3)O[C@@H]2COC(=O)CCC(C)=NOC(C)CN2CCCCc3nc(C)c(C)cc32)cc1 (some centres undefined) | 0.168
CO[C@@H]1COC(=O)CC=C[C@@H](C)[C@@H]2C=C[C@@H](O)[C@@H](COC(=O)CC=C[C@H]1C)O2 | -0.208
CCOC(=O)[C@H](Cc1ccccc1)NC(=O)CCC1CC(OC(=O)NCCc2ccc(F)cc2)CC2(CCCC(COC(=O)NCC(c3ccccc3)c3ccccc3)O2)O1 (some centres undefined) | 2.49
C[C@H]1CC[C@@H](C(=O)O)N[C@@H]1c1ccc(C#CCN(C)C)cc1 | 0.109
O=C1NC(=O)C2C1C=CC(C(O)Cc1ccccc1)N2Nc1ccccn1 (centres undefined) | 0.818
CCOC(=O)CCN1C(=O)[C@H]2[C@H]3[C@H](O)[C@H](O)CC(=NOC[C@@H](O)COCc4ccco4)[C@@H]3CC[C@H]2C1=O | 0.657
CC(C)(C)N1C(=O)[C@H]2[C@H]3[C@H](O)[C@H](O)CC(=NOCc4ccccc4)[C@@H]3CC[C@H]2C1=O | 0.593
COC(=O)[C@@]1(Cc2ccccc2)[C@H]2c3cc(C(=O)N4CCCC4)n(Cc4ccccn4)c3C[C@H]2CN1C(=O)c1ccccc1 | 2.42
C[C@@H](c1ccccc1)N1C(=O)[C@H]2[C@H]3[C@H](O)[C@H](O)CC(=NOC[C@@H](O)COCc4ccco4)[C@@H]3CC[C@H]2C1=O | -0.375
COc1ccc(O[C@H]2C=C[C@@H](c3ccccc3)O[C@@H]2COC(=O)CCC(C)=NOCC[C@@H]2C=C[C@H](OC(C)=O)[C@@H](COC(C)=O)O2)cc1 | 0.781
O=C1[C@H]2[C@H]3[C@H](O)[C@H](O)CC(=NOC[C@@H](O)COCc4ccco4)[C@H]3CC[C@H]2C(=O)N1c1cccc(Oc2ccccc2)c1 | 0.103
COC(=O)CC=C[C@@H](C)[C@@H](C=NO[C@@H](C)c1cc(-c2c(C)cc(C)cc2C)no1)OC | -1.75
COc1ccc(COC(=O)NN=C2C[C@@H](O)[C@@H](O)[C@@H]3[C@@H]4C(=O)N(Cc5ccc6c(c5)OCO6)C(=O)[C@@H]4CC[C@@H]23)cc1 | 0.508
C[C@@H]1CCC2C(=O)N(Cc3ccccc3)C[C@@H](O)CN2[C@H]1c1ccc(Br)cc1 (some centres undefined) | 0.199
